40 compounds from PubChem BioAssay (NCATS) can be followed below.

Molecules are shown by their SMILES. Records with an inconclusive call do not appear. A number with no mark means an inactive call. Activity calls are given as the source filed them. Calls follow the shape of the dose curve; as a rule, active = well fitted inhibition curve with a large enough effect; inconclusive = small, poorly fitted or top-dose-only effect; inactive = no such curve, though single readings can be large or run the other way.
% is scaled to controls: 0 for no effect and ±100 for the full control effect; potency is read from the fitted curve at half-maximal effect.

Chain of Cytochrome P450 3A7 (Homo sapiens) (P24462 whole entry, looked up): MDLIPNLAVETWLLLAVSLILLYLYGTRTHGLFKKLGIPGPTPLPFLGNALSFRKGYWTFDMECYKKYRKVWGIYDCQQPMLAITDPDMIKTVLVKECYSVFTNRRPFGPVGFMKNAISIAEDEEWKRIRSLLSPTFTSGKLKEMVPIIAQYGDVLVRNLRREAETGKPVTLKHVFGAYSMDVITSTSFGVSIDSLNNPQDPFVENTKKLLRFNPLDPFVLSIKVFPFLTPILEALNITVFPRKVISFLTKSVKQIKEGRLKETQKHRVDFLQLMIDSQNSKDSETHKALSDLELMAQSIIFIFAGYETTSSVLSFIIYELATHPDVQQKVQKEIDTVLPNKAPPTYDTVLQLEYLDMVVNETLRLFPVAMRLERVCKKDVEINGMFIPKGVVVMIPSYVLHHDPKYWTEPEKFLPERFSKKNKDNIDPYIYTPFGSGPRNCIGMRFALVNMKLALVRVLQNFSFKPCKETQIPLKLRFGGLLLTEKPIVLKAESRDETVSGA

The experiment has as its target Cytochrome P450 3A7 (Homo sapiens) (UniProt P24462). The experiment in a line: Cytochrome P450 family 3 subfamily A member 7 (CYP3A7) small molecule antagonists: luciferase biochemical qHTS assay (AID 1963596). Also: nearly all actives have a fitted effect of over 40% in size. Conditions: P450-Glo CYP3A7 enzyme luminescence, 1 h; series mostly up to 57.4 µM; activity change, negative = inhibition: at the top concentration. An outline of the steps: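 P450-Glo luminescent assay: CYP3A7 enzyme converts a proluciferin substrate to luciferin, detected by luciferase reagent; light proportional to activity. Compounds in DMSO preincubated 10 min with enzyme-substrate mix at room temperature, then NADPH regeneration added for 1 h.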
(In general: In qHTS, concentration-response curves come from the screen itself.)
In the case of `Cn1nc(-c2ccc(C(F)(F)F)cc2)nc2c(=O)n(C)c(=O)nc1-2`, the “activity change, negative = inhibition” value was 0%.
`Cn1ncnc1COc1nn2c(-c3cc(F)ccc3F)nnc2cc1C(C)(C)C`: the Potency is 4.47 µM (active).
For `C[C@@H]([C@@H](O)c1ccc(O)cc1)N1CCC(O)(c2ccccc2)CC1`, the “activity change, negative = inhibition” value was 2.88%.
Same read-out and setting: to `COc1ccc(C(=O)Nc2ncc(-c3ccc(C(=O)O)cc3)s2)cc1` belongs -1.69%.
The same measure, in the same setting: the value for `COC(=O)c1cc(Br)cnc1N1CCC(NC2CCCCC2)C(O)C1` (stereo not given) was -13.5%; that for `Cc1onc(-c2ccccc2)c1C(=O)N[C@@H]1C(=O)N2[C@@H]1SC(C)(C)[C@@H]2C(=O)O` was -20.6%.
The same measure, in the same setting: to `CCn1c2ccccc2c2cc(Nc3ccnc(NCCCN4CCOCC4)n3)ccc21` belongs 4.14%; to `N#Cc1cc(CN2CCC(Nc3ncnc4sc(Cl)cc34)CC2)ccc1F`, 22.4%; to `O=C(c1ccc(Cl)c([N+](=O)[O-])c1)N1CCN(c2ccccc2F)CC1`, 9.37%.
Consider `CCC(C)(C)C1CCc2c(sc(NC(=O)c3ccc(Br)cc3)c2C#N)C1` (stereo not given), for which the “activity change, negative = inhibition” value is 4.13%.
The same measure, in the same setting: the value for `C[C@@H](NC(=O)C(=O)c1c[nH]c2ccc([N+](=O)[O-])cc12)c1ccccc1` was 0%; that for `CC(=O)SCC(=O)c1ccc(NS(=O)(=O)c2ccc(OCCCN(C)C)cc2)nc1` was -13.5%.
For the compound `O=c1c(-c2ccccc2)c1-c1ccccc1`, the “activity change, negative = inhibition” value is -21.6%.
The same measure, in the same setting: the value for `CC(C)c1cccc(C(C)C)c1NC(=O)Nc1ccc(Sc2ccc([N+](=O)[O-])cc2)cc1` was 0.621%; that for `C(#Cc1cccc(CN2CCOCC2)c1)CCN1CCCCC1` was -2.92%; that for `CCC(C)C(N)C(=O)NCCN1CCOCC1` (stereo not given) was 7.22%.
Same read-out and setting: to `COc1cncc(C#Cc2ccccn2)c1` belongs -8.7%; to `COc1ccc(NC(=O)N2CCc3c2ccc2ccccc32)cc1N1CCN(C)CC1`, 0%; to `CCNC(=O)C1CC(F)(c2ccc(CN3CCCC3)c(F)c2)C1` (stereo not given), 0%.
Consider `CNC(=O)Nc1ccc(OC)c(NC(=O)NC(=O)c2cc(F)c(F)cc2Cl)c1`, for which the “activity change, negative = inhibition” value is -0.503%.
On the same count and under the same terms, the value for `Cc1cc(F)ccc1-c1nc(NCCN=C(N)NC#N)nc2c1ccc(=O)n2-c1c(F)cccc1F` was 0%.
The same measure, in the same setting: to `O=C1NC(=Nc2ccccc2F)S/C1=C\c1ccc(C(=O)O)cc1` belongs -26.4%; to `CC1(C)CC(NC(=O)C(=O)Nc2ccc(Cl)cc2)CC(C)(C)N1`, 5.96%.
As to `CC[C@H]1OC(=O)C[C@@H](O)[C@H](C)[C@@H](O[C@@H]2O[C@H](C)[C@@H](O)[C@H](N(C)C)[C@H]2O)[C@@H](CCN2C[C@H](C)C[C@H](C)C2)C[C@@H](C)C(=O)/C=C/C(C)=C/[C@@H]1CO[C@@H]1O[C@H](C)[C@@H](O)[C@@H](OC)[C@H]1OC`, the “activity change, negative = inhibition” value is -1.65%.
The same measure, in the same setting: the value for `CCCCS(=O)(=O)NC(Cc1ccc(OCCCCC2CCNCC2)cc1)C(=O)O` (stereo not given) was -3.86%.
On the same count and under the same terms, to `C=CC(=O)N1CCN(C(=O)c2cc(-c3cc(Cl)ccc3Cl)c(Cl)cc2OC)CC1` belongs 17%; to `CCOC(=O)N1CCC(NCCNC(=O)c2ccccc2C)CC1`, 1.42%; to `Nc1nc(N)c(N=O)c(OCC2CCCCC2)n1`, -4.9%.
Same read-out and setting: the value for `O=C(NC1CCN(CC(F)(F)F)CC1)c1ccc(-c2cccc(F)c2)nc1` was 10.7%.
With `Cc1ccnn1-c1ccc(C(=O)N2CCN(S(=O)(=O)c3ccc(Cl)c(C(F)(F)F)c3)CC2)cc1`, the “activity change, negative = inhibition” value is -24.8%.
Still for that read-out and setting: the value for `COc1ccc(C2=N[C@@H](c3ccc(Cl)cc3)[C@@H](c3ccc(Cl)cc3)N2C(=O)N2CCNC(=O)C2)c(OC(C)C)c1` was 12.7%; that for `CC(C)c1noc(C2CCN(c3ncnc(Nc4ccc(S(C)(=O)=O)cc4F)c3[N+](=O)[O-])CC2)n1` was 8.36%.
Consider `CCN(CC)CCCC(C)Nc1ccnc2cc(Cl)ccc12` (stereo not given), for which the “activity change, negative = inhibition” value was -24.4% [at 23.9 µM].
Still for that read-out and setting: the value for `COCCCNCC1COc2ccccc2O1` (stereo not given) was 0.747%; that for `O=C(NCC(O)CO)c1ccncc1Nc1ccc(I)cc1F` (stereo not given) was -28.1%.
As for `O=C(NCCCCN1CCN(c2cccc(Cl)c2Cl)CC1)c1cc2ccccc2s1`, the Potency was 2.82 µM (active).
With `COc1ccc(-c2cnc(-c3cccc4c3-c3ccccc3C4=O)o2)cc1`, the “activity change, negative = inhibition” value was -20.8% [at 23.9 µM].
On to `O=S(=O)(Cc1ccccc1)Nc1ccc(-c2ccc3c(cnn3-c3ccc(F)cc3)c2)c(C(F)(F)F)c1`, for which the Potency was 12 µM (active).
Consider `CC(=O)NCCCS(=O)(=O)O`, for which the “activity change, negative = inhibition” value was 0%.
On the same count and under the same terms, to `COc1ccc(-n2c(SCC#N)nc3sc4c(c3c2=O)CCCC4)cc1` belongs 14.6%.
